# The source made the active and inactive calls. Unless noted, no rule for the calls is given here.
# Tests used:
# [1] = anti-His antibody binders, primary screen, artefact control for SMM control protein annotation, biochemical, small-molecule microarray, 635 nm fluorescence (AID 1128); settings: anti-His Alexa647 antibody binding, higher = more signal;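 also: score merges feature fluorescence with signal-to-noise for each printed compound spot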
# [2] = test system: Human papillomavirus type 1a E7 protein (residues 1-88); assay: HPV1a E7 small-molecule binders, primary screen, biochemical, small-molecule microarray, residues 1-88, 635 nm (AID 1129); settings: small-molecule microarray binding, fluorescence 635 nm; higher = more signal
# [3] = molecular target: Focal adhesion kinase 1 (Homo sapiens) (UniProt Q05397); assay: small-molecule microarray binders of FAK, primary screen, biochemical, 635/667 nm fluorescence, BSA, DTT (AID 1130); settings: PTK2 binding, 635 nm fluorescence, higher = more signal;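 also: composite of spot emission at 667 nm and signal to noise over triplicate slides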
# Chain of Focal adhesion kinase 1 (Homo sapiens) (Q05397 whole entry, looked up): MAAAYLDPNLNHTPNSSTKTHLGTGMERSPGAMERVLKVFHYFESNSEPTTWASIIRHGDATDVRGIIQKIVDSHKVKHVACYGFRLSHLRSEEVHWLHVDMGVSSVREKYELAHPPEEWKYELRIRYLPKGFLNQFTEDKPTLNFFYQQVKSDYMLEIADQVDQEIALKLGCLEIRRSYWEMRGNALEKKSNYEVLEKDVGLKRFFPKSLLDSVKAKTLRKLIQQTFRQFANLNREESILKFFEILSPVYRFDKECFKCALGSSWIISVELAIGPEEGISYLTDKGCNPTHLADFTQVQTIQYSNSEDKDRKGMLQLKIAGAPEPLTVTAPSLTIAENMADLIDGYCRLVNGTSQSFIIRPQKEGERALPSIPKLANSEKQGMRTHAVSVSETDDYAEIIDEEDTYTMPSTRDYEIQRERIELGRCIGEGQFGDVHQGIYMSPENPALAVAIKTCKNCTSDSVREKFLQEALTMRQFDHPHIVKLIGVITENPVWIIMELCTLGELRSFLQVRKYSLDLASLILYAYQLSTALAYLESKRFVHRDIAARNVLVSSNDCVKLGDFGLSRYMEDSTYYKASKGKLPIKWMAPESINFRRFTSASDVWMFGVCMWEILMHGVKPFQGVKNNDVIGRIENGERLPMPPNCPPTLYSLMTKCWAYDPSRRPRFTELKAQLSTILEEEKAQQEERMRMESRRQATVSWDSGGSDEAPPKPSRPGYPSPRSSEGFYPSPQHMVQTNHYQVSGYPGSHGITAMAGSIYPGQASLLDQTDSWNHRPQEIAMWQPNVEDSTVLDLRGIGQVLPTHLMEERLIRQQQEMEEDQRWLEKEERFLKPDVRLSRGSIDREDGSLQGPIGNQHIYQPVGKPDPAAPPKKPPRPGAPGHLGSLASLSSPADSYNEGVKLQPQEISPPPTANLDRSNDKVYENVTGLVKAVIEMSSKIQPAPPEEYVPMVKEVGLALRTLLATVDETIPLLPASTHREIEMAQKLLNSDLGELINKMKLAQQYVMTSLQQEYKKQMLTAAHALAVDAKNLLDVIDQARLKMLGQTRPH
# [4] = test system: Fibrinogen (Alexa647-labelled); assay: fibrinogen binders on compound microarrays, profiling panel, artefact control for SMM control-protein annotation, biochemical, small-molecule microarray, 635/667 nm fluorescence (AID 1131); settings: fibrinogen-A647 binding fluorescence, higher = more signal;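 also: z-score merges 667 nm fluorescence with per-spot signal-to-noise over triplicate slides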
# [5] = molecular target: Follistatin (Homo sapiens) (UniProt P19883); assay: follistatin binders on small-molecule microarrays, primary screen, biochemical, small-molecule microarray, 635/667 nm fluorescence (AID 1132); settings: FST binding, 635 nm fluorescence, higher = more signal
# Chain of Follistatin (Homo sapiens) (P19883 whole entry, looked up): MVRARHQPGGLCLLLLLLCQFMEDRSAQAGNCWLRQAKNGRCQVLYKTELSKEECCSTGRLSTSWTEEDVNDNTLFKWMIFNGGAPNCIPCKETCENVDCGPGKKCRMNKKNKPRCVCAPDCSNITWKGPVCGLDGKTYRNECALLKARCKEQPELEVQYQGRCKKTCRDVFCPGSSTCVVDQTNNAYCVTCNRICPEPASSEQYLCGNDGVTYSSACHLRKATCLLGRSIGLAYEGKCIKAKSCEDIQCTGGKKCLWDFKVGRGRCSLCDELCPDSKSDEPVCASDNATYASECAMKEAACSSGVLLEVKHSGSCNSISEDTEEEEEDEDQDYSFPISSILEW
# [6] = molecular target: Fibroblast growth factor 2 (Homo sapiens) (UniProt P09038); assay: FGF2 binders on small-molecule microarrays, primary screen, biochemical, small-molecule microarray, 635/667 nm fluorescence (AID 1133); settings: small-molecule microarray binding, FGF2, fluorescence 635/667; higher = more signal
# Chain of Fibroblast growth factor 2 (Homo sapiens) (P09038 whole entry, looked up): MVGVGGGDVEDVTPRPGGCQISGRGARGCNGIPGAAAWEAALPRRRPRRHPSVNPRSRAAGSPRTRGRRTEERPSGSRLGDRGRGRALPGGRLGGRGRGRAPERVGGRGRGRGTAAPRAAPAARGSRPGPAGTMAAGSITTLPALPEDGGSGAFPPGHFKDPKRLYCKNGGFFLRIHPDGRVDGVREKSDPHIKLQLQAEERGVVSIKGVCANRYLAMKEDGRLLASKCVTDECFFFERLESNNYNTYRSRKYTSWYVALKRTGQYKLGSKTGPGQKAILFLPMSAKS
# [7] = mitochondrial membrane potential change in A549 cells, profiling panel, cell-based, JC-1 fluorescence, basal, 24 h, 100 nL (AID 1138); settings: higher = more signal;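 also: A549 lung adenocarcinoma cells under basal conditions with no added stimulus; test concentration not given here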
# Lefty1 = Lefty1 binders on small-molecule microarrays, primary screen, biochemical, small-molecule microarray, 635/667 nm fluorescence (AID 1139); settings: small-molecule microarray binding, fluorescence 635/667; higher = more signal
# [8] = test system: wheat germ agglutinin (Triticum aestivum), Alexa647-labelled; assay: wheat germ agglutinin binders on compound microarrays, profiling panel, artefact control for SMM control-protein annotation, biochemical, small-molecule microarray, 635/667 nm fluorescence (AID 1140); settings: WGA-A647 binding, 635 nm fluorescence, higher = more signal;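 also: score merges 667 nm feature emission with signal to noise over triplicate slides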
# [9] = molecular target: Luciferin 4-monooxygenase (Photinus pyralis) (UniProt P08659); assay: firefly luciferase enzyme inhibitors, primary screen, biochemical, luminescence, purified enzyme, 2006 set (AID 1141); settings: SteadyGlo luminescence, 30 min, higher = more signal, called active from +8 up or from −8 down;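 also: cell-free assay with purified firefly luciferase at 100 ng per well in PBS; test concentration not given here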
# Chain of Luciferin 4-monooxygenase (Photinus pyralis) (P08659 whole entry, looked up): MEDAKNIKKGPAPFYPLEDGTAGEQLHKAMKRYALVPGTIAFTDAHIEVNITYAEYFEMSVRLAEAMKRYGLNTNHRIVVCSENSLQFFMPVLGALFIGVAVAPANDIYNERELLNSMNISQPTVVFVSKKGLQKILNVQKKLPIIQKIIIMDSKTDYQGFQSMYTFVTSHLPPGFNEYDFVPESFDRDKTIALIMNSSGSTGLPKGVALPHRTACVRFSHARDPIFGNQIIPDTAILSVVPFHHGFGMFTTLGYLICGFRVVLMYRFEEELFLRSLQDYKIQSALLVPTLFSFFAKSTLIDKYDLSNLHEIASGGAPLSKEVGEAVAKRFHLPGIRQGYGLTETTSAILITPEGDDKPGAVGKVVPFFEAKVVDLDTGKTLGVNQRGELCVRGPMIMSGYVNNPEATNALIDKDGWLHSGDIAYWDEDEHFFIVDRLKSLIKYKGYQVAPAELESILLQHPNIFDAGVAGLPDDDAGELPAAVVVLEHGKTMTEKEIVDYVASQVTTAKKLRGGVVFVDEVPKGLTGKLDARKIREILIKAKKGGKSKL
# [10] = test system: Wnt5a (protein binding on small-molecule microarray); assay: Wnt5a binders on small-molecule microarray, primary screen, biophysical, 635/667 nm fluorescence (AID 1142); settings: 635 nm fluorescence, higher = more signal;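 also: fluorescence read at 667 nm with signal to noise per printed feature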
# [11] = cell viability in Huh7 cells, primary screen, cytotoxicity control for HCV replication inhibitor project, CellTiter-Glo luminescence, basal, 48 h (AID 1143); settings: Huh7 HCV replicon, higher = more signal, called active from +8 up or from −8 down;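 also: Huh7 hepatoma cells carrying a hepatitis C replication reporter with no stimulus; test concentration not given here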
# [12] = P. aeruginosa biofilm formation inhibitors, primary screen, PAO1 strain, BacTiter-Glo luminescence, LB-PBS (AID 1144); settings: 12 h, higher = more signal
# [13] = CREB reporter modulators without forskolin, primary screen, cell-based, PC12, CRE-LacZ reporter, unstimulated (AID 1145); settings: no forskolin, luminescence, 4.5 h, higher = more signal, called active from +8 up or from −8 down
# [14] = CREB reporter modulators under forskolin, primary screen, cell-based, PC12, CRE-LacZ reporter, forskolin-stimulated (AID 1146); settings: luminescence, 4.5 h, higher = more signal, called active from +8 up or from −8 down;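 also: PC12 cells with 6xCRE LacZ reporter stimulated by forskolin 10 µM; beta-galactosidase reporter signal reflecting CREB driven transcription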
# [15] = molecular target: Streptavidin (Streptomyces avidinii) (UniProt P22629); assay: streptavidin binders on small-molecule microarray, primary screen, artefact control for SMM compound annotation, biophysical, 635/667 nm fluorescence (AID 1147); settings: streptavidin binding, higher = more signal;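 also: signal reflects streptavidin binding to arrayed compounds as a control protein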
# Chain of Streptavidin (Streptomyces avidinii) (P22629 whole entry, looked up): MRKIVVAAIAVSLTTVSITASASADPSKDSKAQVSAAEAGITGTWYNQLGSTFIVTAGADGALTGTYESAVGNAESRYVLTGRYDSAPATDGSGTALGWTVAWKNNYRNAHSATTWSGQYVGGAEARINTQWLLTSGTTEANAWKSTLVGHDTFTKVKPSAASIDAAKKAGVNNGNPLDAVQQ
# [16] = small-molecule binders of probe aInhba, primary screen, biochemical, small-molecule microarray, 635/667 nm fluorescence (AID 1148); settings: higher = more signal;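 also: score merges 667nm spot fluorescence with signal-to-noise for antibody binding to printed compounds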
# Torsin-1A (Homo sapiens) [17] = molecular target: Torsin-1A (Homo sapiens) (UniProt O14656); assay: torsin A binders from cell lysate, primary screen, small-molecule microarray, wild-type, 635/667 nm (AID 1149); settings: COS7 hTOR1A-WT lysate, 635 nm fluorescence, higher = more signal
# Chain of Torsin-1A (Homo sapiens) (O14656 whole entry, looked up): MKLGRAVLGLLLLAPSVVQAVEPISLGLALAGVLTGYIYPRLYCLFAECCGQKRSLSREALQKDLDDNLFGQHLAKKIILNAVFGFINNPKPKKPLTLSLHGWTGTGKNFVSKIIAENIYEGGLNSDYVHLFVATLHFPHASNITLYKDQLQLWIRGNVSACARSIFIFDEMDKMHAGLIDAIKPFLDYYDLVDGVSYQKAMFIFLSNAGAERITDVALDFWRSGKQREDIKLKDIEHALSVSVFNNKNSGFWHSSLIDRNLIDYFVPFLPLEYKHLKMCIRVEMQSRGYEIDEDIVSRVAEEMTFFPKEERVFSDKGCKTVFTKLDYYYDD
# Torsin-1A (Homo sapiens) [18] = molecular target: Torsin-1A (Homo sapiens) (UniProt O14656); assay: small-molecule binders of mutant TOR1A in lysate, primary screen, cell lysate, small-molecule microarray, COS7 lysate, 635/667 nm fluorescence (AID 1150); settings: COS7 hTOR1A mutant lysate, 635 nm fluorescence, higher = more signal;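 also: score pools 667 nm emission and signal to noise measuring lysate protein binding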
# [19] = test system: Sonic hedgehog protein (Shh); assay: small-molecule binders of Shh protein, primary screen, biochemical, small-molecule microarray, 635/667 nm fluorescence (AID 1151); settings: small-molecule microarray binding, 635 nm fluorescence; higher = more signal;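 also: Shh protein binding to compounds spotted on small-molecule microarray slides; score combines spot fluorescence intensity with signal-to-noise across triplicate slides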
SMILES,composite z-score [1],composite z-score [2],composite z-score [3],composite z-score [4],composite z-score [5],composite z-score [6],z-score [7],composite z-score (Lefty1),composite z-score [8],z-score [9],composite z-score [10],z-score [11],z-score [12],z-score [13],z-score [14],composite z-score [15],composite z-score [16],composite z-score (Torsin-1A (Homo sapiens) [17]),composite z-score (Torsin-1A (Homo sapiens) [18]),composite z-score [19]
Cc1ccc(S[C@]2(C(=O)NC3CC3)CC(=O)N(Cc3cc(C(F)(F)F)cc(C(F)(F)F)c3)[C@@H]2c2ccc(CO)cc2I)cc1,2.99,1.03,0.941,0.103,1.09,0.483,-0.271,-0.337,0.0196,0.717 (inactive),0.272,-0.636 (inactive),0.141 (inactive),-0.0243 (inactive),1.16 (inactive),0.389,0.532,-0.597,0.409,1.14
CCOC(=O)C[C@H]1[C@H](OC(=O)c2ccc(-c3ccccc3)cc2)[C@@H](NC(=O)CC(C)C)c2cc(OCCCO)ccc2N1C(=O)Cc1ccc(OC)cc1,-0.283,0.686,0.0381,0.54,-0.195,0.0007,0.598,-0.276,0.535,0.491 (inactive),0.0564,-0.155 (inactive),0.606 (inactive),0.0035 (inactive),-0.163 (inactive),0.438,-0.0223,-0.111,0.508,-0.307
C=CCC(OC(C)=O)[C@@H]1[C@@H](N(Cc2cc3ccccc3o2)C(=O)Cc2ccc(OC)cc2)c2cc(OCCCO)ccc2N1C(=O)Cc1ccc2ccccc2c1 (stereo not given in full),0.305,-0.866,0.102,0.136,0.279,-0.662,0.432,-0.173,0.116,-0.1 (inactive),-0.211,-0.392 (inactive),0.334 (inactive),1.25 (inactive),0.775 (inactive),0.0489,-0.155,-0.773,-1.01,-0.155
C=CCC(OC(C)=O)[C@@H]1[C@@H](N(Cc2cc3ccccc3o2)C(=O)c2cccc3ccccc23)c2cc(OCCCO)ccc2N1C(=O)c1ccc2ccccc2c1 (stereo not given in full),-0.0596,-0.566,0.11,-0.262,0.65,0.133,-0.0697,0.203,-0.0449,0.131 (inactive),0.316,-0.928 (inactive),0.26 (inactive),3.85 (inactive),0.0746 (inactive),0.0823,-0.0791,0.523,0.132,0.198
C=CCC(OC(C)=O)[C@@H]1[C@@H](N(Cc2ccc(-c3cccc(C(F)(F)F)c3)o2)C(=O)Cc2ccc(OC)cc2)c2cc(OCCCO)ccc2N1C(=O)c1ccc2ccccc2n1 (stereo not given in full),0.292,-1.64,-0.236,-0.665,0.767,-0.149,-0.448,0.0089,0.113,0.471 (inactive),-0.162,-1.45 (inactive),0.6 (inactive),0.339 (inactive),0.792 (inactive),-0.356,0.0517,0.0833,-0.475,0.38
COc1cc2c(cc1O)C(c1ccc(CN3CCCC3)cc1)N(Cc1cccc(OC(F)(F)F)c1)CC2 (stereo not given),1.67,0.879,-0.425,0.406,1.22,0.476,-2.01,0.242,0.625,-1.37 (inactive),-0.0324,-5.42 (inactive),1.15 (inactive),0.0924 (inactive),0.248 (inactive),0.0307,-0.15,0.47,1.13,0.345
COCCOC(=O)N1C(=O)[C@@]2(c3cc(C#CCCO)ccc31)[C@H](C(=O)N1CCN(c3ncccn3)CC1)[C@H]1C(=O)O[C@H](c3ccccc3)[C@H](c3ccccc3)N1[C@@H]2c1ccc(O)cc1,2.17,1.22,1.19,0.928,0.577,0.088,1.35,0.413,0.613,-0.979 (inactive),0.15,-1.79 (inactive),-0.798 (inactive),0.484 (inactive),0.268 (inactive),-0.269,-0.291,-0.144,0.522,1.11
O=C1OCCC/C=C\[C@H]2OC34C=CCN(Cc5ccccc5)C(=O)[C@H]3N(CCCCCO)C(=O)[C@@H]4C12 (stereo not given in full),-0.862,-1.2,-0.603,-1.62,-1.07,-0.883,0.537,-0.696,-1.09,-0.984 (inactive),-0.238,0.255 (inactive),1.2 (inactive),0.732 (inactive),0.327 (inactive),-1.26,-0.186,-0.234,-1.75,0.168
COc1ccc(CCNC(=O)[C@@]2(C)c3ccccc3C(=O)N(Cc3cc(C(F)(F)F)cc(C(F)(F)F)c3)[C@H]2c2ccc(CO)cc2)cc1,0.202,1.07,0.431,-0.0796,1.19,0.491,0.502,0.0292,0.367,-0.868 (inactive),0.024,-5.45 (inactive),0.603 (inactive),1.18 (inactive),-0.896 (inactive),-0.404,-0.102,0.602,1.52,0.198
C=CCOC(=O)[C@@H]1[C@H]2C(=O)O[C@H](c3ccccc3)[C@H](c3ccccc3)N2[C@H](c2ccc(OCCOC(=O)[C@H]3C[C@H]4C(=O)NCC(=O)N4[C@H]3c3ccc(O)cc3)cc2)[C@@]12C(=O)Nc1ccc(I)cc12,1.24,1.19,0.701,0.732,1.27,1.39,-1.1,1.06,0.665,-0.483 (inactive),0.266,-0.199 (inactive),0.22 (inactive),-0.394 (inactive),-0.732 (inactive),0.868,-0.0163,1.11,0.854,1.81
